According to PubChem BioAssay (NCATS):
Inconclusive results are not listed. Entries that show only a call come without a potency. Active and inactive are the calls of the source. Calls follow the shape of the dose curve; as a rule, active = well fitted inhibition curve with a large enough effect; inconclusive = small, poorly fitted or top-dose-only effect; inactive = flat fitted curve, though single readings scatter.

System: astro (control astrocytes)
Assay: Drug repurposing screens with cells derived from glioblastoma tumor samples (AID 1345199); also: nearly all actives have a fitted effect of over 40% in size
Conditions: viability, ATP luminescence, 48 h; series mostly up to 45.9 µM
In short: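 Primary testing used CD133+ neurospheres from four GBM patients, seven concentrations, 48 h exposure and ATP-based viability; confirmation added three slower-growing patient lines.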
Potency is read from the fitted curve at half-maximal effect.

SMILES | Potency
CCC(=O)NS(=O)(=O)c1ccc(-c2c(-c3ccccc3)noc2C)cc1 | inactive
CCOc1ccc2c(c1)C(C)=CC(C)(C)N2 | inactive
O=C(O)c1cc(O)c2c(c1)[O][Bi][O]2 | inactive
Nc1ncnc2c1ncn2[C@@H]1O[C@H](COP(=O)(O)OP(=O)(O)OP(=O)(O)O)[C@@H](O)[C@H]1O | inactive
CC(NNC(=O)c1ccccc1)c1ccccc1 (stereo not given) | inactive
CC[C@@H](C(=O)[C@@H](C)[C@@H](O)[C@H](C)CCc1ccc(C)c(O)c1C(=O)O)[C@H]1O[C@](CC)([C@H]2CC[C@](O)(CC)[C@H](C)O2)C[C@@H]1C | 7080 nM (active)
CO[C@H]1C=CO[C@@]2(C)Oc3c(C)c(O)c4c(O)c(c5c(c4c3C2=O)=NC2(CCN(CC(C)C)CC2)N=5)NC(=O)/C(C)=C\C=C/[C@H](C)[C@H](O)[C@@H](C)[C@@H](O)[C@@H](C)[C@H](OC(C)=O)[C@@H]1C | inactive
CN1Cc2c(N)cccc2C(c2ccccc2)C1 (stereo not given) | inactive
OC[C@H]1O[C@@H](OCCc2ccc(O)cc2)[C@H](O)[C@@H](O)[C@@H]1O | inactive
C[C@H](CCC(=O)O)[C@H]1CC[C@H]2[C@@H]3[C@H](O)C[C@@H]4C[C@H](O)CC[C@]4(C)[C@H]3CC[C@]12C | inactive
CO[C@@H]1[C@@H](O[C@@H]2O[C@H](C)[C@@H](O[C@H]3C[C@@](C)(O)[C@@H](O)[C@H](C)O3)[C@H](N(C)C)[C@H]2O)[C@@H](CC=O)C[C@@H](C)[C@@H](O[C@@H]2CC[C@H](N(C)C)[C@@H](C)O2)/C=C/C=C/C[C@@H](C)OC(=O)C[C@H]1O | inactive
CCCCCCCCCCCC[n+]1ccc2ccccc2c1 | 5010 nM (active)
O=C(Nc1ccc(Br)cc1)c1cc(Br)c(Br)s1 | 11200 nM (active)
O=C(COc1ccc(Cl)cc1)OCCNC12CC3CC(CC(C3)C1)C2 | inactive
O=C(Nc1cccc(C(F)(F)F)c1)c1cc(Br)cc(Br)c1O | 2510 nM (active)
CC1=C(/C=C/C(C)=C/C=C/C(C)=C/C=C/C=C(C)/C=C/C=C(C)/C=C/C2=C(C)CCCC2(C)C)C(C)(C)CCC1 | inactive
COc1cc([C@@H]2c3cc4c(cc3[C@@H](O[C@@H]3O[C@@H]5CO[C@@H](C)O[C@H]5[C@H](O)[C@H]3O)[C@H]3COC(=O)[C@H]23)OCO4)cc(OC)c1O | inactive
CCCCC(=O)OCC(=O)[C@]1(O)Cc2c(O)c3c(c(O)c2[C@@H](O[C@H]2C[C@H](NC(=O)C(F)(F)F)[C@H](O)[C@H](C)O2)C1)C(=O)c1c(OC)cccc1C3=O | 2240 nM (active)

SMILES | Potency
CC1(C)S[C@@H]2[C@H](NC(=O)Cc3ccccc3)C(=O)N2[C@H]1C(=O)O | inactive
C[C@H]1C[C@H]2[C@@H]3CCC4=CC(=O)C=C[C@]4(C)[C@@]3(F)[C@@H](O)C[C@]2(C)[C@@]1(O)C(=O)CO | inactive
CCCCC(=O)N(Cc1ccc(-c2ccccc2-c2nn[nH]n2)cc1)[C@@H](C(=O)O)C(C)C | inactive
CO[C@H](C(=O)[C@@H](O)[C@@H](C)O)C1Cc2cc3cc(O[C@H]4C[C@@H](O[C@H]5C[C@@H](O)[C@H](O)[C@@H](C)O5)[C@@H](O)[C@@H](C)O4)c(C)c(O)c3c(O)c2C(=O)[C@H]1O[C@H]1C[C@@H](O[C@H]2C[C@@H](O[C@H]3C[C@](C)(O)[C@H](O)[C@@H](C)O3)[C@H](O)[C@@H](C)O2)[C@H](O)[C@@H](C)O1 (stereo not given in full) | 112 nM (active)
O=C(O)C1CCCN1 (stereo not given) | inactive
CC(=O)O[C@]1(C(C)=O)CC[C@H]2[C@@H]3CCC4=CC(=O)CC[C@]4(C)[C@@]3(F)[C@@H](O)C[C@@]21C | inactive
C/C1=C2N=C(/C=C3N=C(/C(C)=C4\[N-][C@@](C)([C@@H]5N=C1[C@](C)(CCC(=O)NCC(C)OP(=O)(O)O[C@H]1[C@@H](O)[C@@H](n6cnc7cc(C)c(C)cc76)O[C@@H]1CO)[C@H]5CC(N)=O)[C@@](C)(CC(N)=O)[C@@H]4CCC(N)=O)[C@@](C)(CC(N)=O)[C@@H]\3CCC(N)=O)C(C)(C)[C@@H]/2CCC(N)=O.CC(=O)O.[Co] (stereo not given in full) | inactive
OC[C@H]1O[C@@H](n2cnc3c2NC=NC[C@H]3O)C[C@@H]1O | inactive
CCN(CC)Cc1cc(Nc2ccnc3cc(Cl)ccc23)ccc1O | inactive
CCCCCCCCCCCCCCCCCCOP(=O)([O-])OC1CC[N+](C)(C)CC1 | inactive
Clc1cc(Cl)c(OCC#CI)cc1Cl | inactive
O=C(O)C[C@H](O)C[C@H](O)/C=C/c1c(C2CC2)nc2ccccc2c1-c1ccc(F)cc1 | 398 nM (active)
CC1(C)S[C@@H]2[C@H](NC(=O)C(C(=O)O)c3ccsc3)C(=O)N2[C@H]1C(=O)O (stereo not given in full) | inactive
CC[C@H]1OC(=O)C[C@@H](O)[C@H](C)[C@@H](O[C@@H]2O[C@H](C)[C@@H](O)[C@H](N(C)C)[C@H]2O)[C@@H](CCN2C[C@H](C)C[C@H](C)C2)C[C@@H](C)C(=O)/C=C/C(C)=C/[C@@H]1CO[C@@H]1O[C@H](C)[C@@H](O)[C@@H](OC)[C@H]1OC | inactive
CC[N+](C)(C)Cc1ccccc1Br | inactive
CC1(C)S[C@@H]2[C@H](NC(=O)C(N)c3ccccc3)C(=O)N2[C@H]1C(=O)OC1OC(=O)c2ccccc21 (stereo not given in full) | inactive
CC(=O)N[C@@H](CC(=O)N[C@@H](CCC(=O)O)C(=O)O)C(=O)O | inactive
